Screens from PubChem BioAssay.
In the library only some 1.5% were active in any assay of this set; here they are far more common.
MCL1 BIM primary – inhibitors of MCL1 binding to BIM-BH3, primary screen, biochemical, fluorescence polarization. Induced myeloid leukemia cell differentiation protein Mcl-1 (Homo sapiens), Q07820. GST-MCL1 / FITC-Bim-BH3 fluorescence polarization. inhibition, % at 10.9 µM. actives 0.68% (n = 320,000). AID 2057, 2009;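 active means inhibition above the mean inhibition of all tested compounds plus 3 SD, set per campaign, cut at about 40% in these data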;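 further: 0% = DMSO wells and 100% = unlabeled Bim-BH3 peptide control; higher means more loss of mP so more displacement of Bim peptide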
Target sequence (Q07820 whole entry, looked up): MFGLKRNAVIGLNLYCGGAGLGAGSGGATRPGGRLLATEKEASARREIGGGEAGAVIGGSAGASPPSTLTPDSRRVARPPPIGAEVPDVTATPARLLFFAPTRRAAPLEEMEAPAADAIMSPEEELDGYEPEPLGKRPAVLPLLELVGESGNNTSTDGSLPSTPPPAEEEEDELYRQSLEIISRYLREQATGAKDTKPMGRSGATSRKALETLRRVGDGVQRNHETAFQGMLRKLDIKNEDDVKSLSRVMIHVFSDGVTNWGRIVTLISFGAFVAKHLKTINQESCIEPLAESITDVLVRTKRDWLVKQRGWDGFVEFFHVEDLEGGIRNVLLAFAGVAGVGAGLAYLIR
E coli Lon inh – inhibitors of E. coli Lon protease, primary screen, biochemical, fluorescence polarization | P0A9M0 | purified E. coli Lon protease | inhibition, % at 7.94 µM | actives 0.42% (n = 360,000); in the data active means inhibition above about 13%, passing the limit was not always enough;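 further: 0% = enzyme with probe and DMSO and 100% = no enzyme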
MEX-5 binding – MEX-5 zinc finger RNA-binding disruptors – biochemical, C. elegans, fluorescence polarization, MLPCN library, primary screen; MEX-5/FITC-TCR2 RNA binding; active compounds read low; activity score (negative = inhibition of binding), % at 10 µM; AID 1832, 2009; Zinc finger protein mex-5 (Caenorhabditis elegans), Q9XUB2; actives 0.38% (n = 300,000);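 active means inhibition past about -25% in most replicates, and total fluorescence under double the plate's negative control median, limit read from the data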;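 further: 0% = DMSO and -100% = 5 µM competing unlabeled TCR2 RNA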
Bcl-xL primary – inhibitors of human Bcl-xL, primary screen, biochemical, fluorescence polarization, HTS | Bcl-2-like protein 1 (Homo sapiens), Q07817 | GST-Bcl-xL / FITC-Bim BH3 peptide fluorescence polarization | inhibition, % at 10.9 µM | actives 0.7% (n = 320,000);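 active means inhibition above the mean of all tested compounds plus 3 SD, cutoff set per campaign, cut at about 30% in these data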;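 further: 0% = DMSO wells and 100% = unlabeled Bim-BH3 peptide competitor; inhibitors lower millipolarization by displacing the labeled peptide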
Target sequence (Q07817 whole entry, looked up): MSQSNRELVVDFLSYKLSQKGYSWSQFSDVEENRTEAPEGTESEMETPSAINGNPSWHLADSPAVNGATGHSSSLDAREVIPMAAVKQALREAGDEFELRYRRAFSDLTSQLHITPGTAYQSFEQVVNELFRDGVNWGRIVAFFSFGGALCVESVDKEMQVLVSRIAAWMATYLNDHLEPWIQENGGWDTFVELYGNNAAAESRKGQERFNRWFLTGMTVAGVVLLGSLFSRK
EBV gp42 block – Epstein-Barr virus gp42 inhibitors, primary screen, biochemical, uHTS, fluorescence polarization; Glycoprotein 42 (Epstein-Barr virus (strain AG876)), Q1HVG2; Fluorescence polarization binding assay, mP read-out; inhibition, % (tested at 21.74 µM); actives 0.42% (n = 220,000); AID 1085, 2008; in the data active means inhibition above about 50%
GLD-1 RNA inh – GLD-1/TGE RNA complex disruptors, primary screen, biochemical, fluorescence polarization; purified GLD-1 + fluorescein TGE RNA; inhibition, % at 5.96 µM; actives 0.44% (n = 320,000); AID 2280, 2010;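 active means percent inhibition above a per-plate cutoff, the plate mean of test compounds plus 3 SD, cut at about 30% in these data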;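 further: 0% = DMSO wells with GLD-1 and probe and 100% = wells lacking GLD-1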
An asterisk follows results filed as active; ? = inconclusive; . = not tested or not shown.

SMILES	MCL1 BIM primary	E coli Lon inh	MEX-5 binding	Bcl-xL primary	EBV gp42 block	GLD-1 RNA inh
COC(=O)CCCC1=CC2=CC(=O)C(C)(OC(=O)c3cccs3)C(=O)C2=CN1c1ccccc1 (configuration not stated)	16	9	-7	17	.	15
COc1ccc(/C=C2\SC(c3ccc(C)cc3)=NC2=O)cc1OC	-105	-98	?	-52	53*	-58
COc1cc(N2CCCC2)c(OC)cc1/C=C(/C#N)c1ccc(Br)cc1	-37	-60	-10	-34	95*	-60
Oc1c(Cl)cc(Cl)cc1Sc1cc(Cl)cc(Cl)c1O	53*	.	-4	20	46	-2
O=C(Nc1ccc(S(=O)(=O)Nc2cnc3ccccc3n2)cc1)c1cccc(OC(F)F)c1	0	1	1	3	.	10
CC(=O)c1cc2cc(O)ccc2o1	-13	2	.	-8	-23	-2
N#CCN1CCC(c2cc(-c3ccco3)n[nH]2)CC1	33	.	-1	38*	-6	29
CC(=O)c1cccc(NC(=O)C(C)OC(=O)CCN=C2NS(=O)(=O)c3ccccc32)c1 (configuration not stated)	1	57	0	-2	.	-2
O=C(O)CSc1cc(NS(=O)(=O)c2cccc([N+](=O)[O-])c2)c2ccccc2c1O	.	12	-66*	.	-2	.
O=C(Nc1ccc(Oc2ccccc2)cc1)c1ccc(Cn2c(=O)[nH]c3ccsc3c2=O)cc1	-7	-5	4	-3	-8	0
CN1C(=O)NC(c2cccc(F)c2)C2=C1CC(C)(C)CC2=O (configuration not stated)	4	2	1	36*	.	-7
CCC(=O)NC(c1ccc(OC)cc1)c1cc(Cl)c2cccnc2c1O (configuration not stated)	18	-4	0	20	-7	1
COc1ccc(NC(=O)COc2coc(CN3c4ccccc4CC3C)cc2=O)cc1 (configuration not stated)	-2	-8	-1	4	.	-3
CN(C)CCP(=O)(c1ccccc1)c1ccccc1	0	-4	2	5	-10	0
NC(=O)c1cc([N+](=O)[O-])ccc1NCC1CCCCC1	1	0	.	3	.	1
O=C(Nc1cc(S(=O)(=O)N2CCOCC2)ccc1Cl)C1CCC1	-2	-1	1	1	.	5
COc1ccc2cc(N=Cc3nc(-c4ccc(C)cc4)oc3O)cnc2c1	4	-2	-47*	4	-27	-2
COC(=O)c1ccc2c(c1)C(C)(C)C(/C=C/c1ccccc1O)=[N+]2C	-40	-45	?	-5	-111	40*
COc1ccc(CC(=O)OCC(=O)N2CCc3ccccc32)cc1OC	-1	-12	.	1	.	-2
O=C(OCc1ccc(C(=O)c2ccccc2)cc1)c1cccc(-c2nnc(-c3ccccc3)o2)c1	-3	16*	.	0	-5	-1
Cc1cccn2c(=O)c(C=O)c(N3CCN(C)CC3)nc12	20	1	0	21	.	15
CCOc1cc(/C=C/c2cccc[n+]2C)ccc1OCC(=O)Nc1ccc(C)cc1	-19	-6	-43*	-10	.	7
CCN1CCc2c(C#N)c(N3CCCCC3)nc(NCc3ccccc3)c2C1	16	8	-1	22	2	14
CC1CCCN(C(=O)COC(=O)CNC(=O)c2ccc(Br)cc2)C1 (configuration not stated)	-2	-10	2	3	.	2
Cn1ncc(Cl)c1C(=O)N/N=C/c1cccc(OC2CSC2)c1	7	-3	-36*	4	12	4
SMILES	MCL1 BIM primary	E coli Lon inh	MEX-5 binding	Bcl-xL primary	EBV gp42 block	GLD-1 RNA inh
O=S(=O)(Nc1cccc(S(=O)(=O)N2CCCCCC2)c1)c1ccccc1	-3	4	0	3	-5	-2
Cc1cc(=O)c(C(=O)O)nn1-c1ccccc1Cl	-7	6	0	-5	.	-2
Fc1ccc(Br)cc1C1C=C(c2ccc(Br)s2)Nc2ncnn21 (configuration not stated)	-2	-23	-2	38*	-18	19
Cn1c(=O)c2[nH]c(SCc3cccnc3)nc2n(C)c1=S	.	-7	.	.	.	.
C=CCN1C=C2C(=O)C(C)(OC(=O)c3ccco3)C(=O)C(C=C)=C2C=C1C1CC1 (configuration not stated)	32	.	1	32*	.	20
O=C(NNC(=O)c1cc(Cl)ccc1O)c1cccc(S(=O)(=O)N2CCOCC2)c1	12	10	-27*	9	.	3
Cc1cccc(NC(=O)CN2C(=O)N/C(=C/c3ccc(C)o3)C2=O)c1	15	-7	3	11	-31	18
O=C(O[C@@H]1Cc2c(O)cc(O)cc2O[C@@H]1c1cc(O)c(O)c(O)c1)c1cc(O)c(O)c(O)c1	.	.	-84*	.	1	.
O=C(N/C(=C\c1ccco1)C(=O)N1CCCC1)c1ccccc1	41*	-5	-1	40*	.	7
Cc1ccc[n+](CC(=O)c2ccc(Br)cc2)c1	.	-8	-1	.	.	.
CCOC(=O)CN=C1CC(C)(C)CC2=C1Sc1ncnc(N(C)C)c1N2	29	6	-21	38*	43	14
CCN1CCN(CC(=O)N2N=C(c3cccs3)CC2c2ccc(F)cc2)C(=O)C1=O (configuration not stated)	-4	0	0	-3	-7	3
O=[N+]([O-])c1ccc(/C=N/Nc2ncccc2[N+](=O)[O-])s1	0	7	-2	1	.	0
COc1ccc2cc(C#N)c(N3CCOCC3)nc2c1	5	-11	-11	8	.	-5
O=S(=O)(NC(=S)c1ccccc1)c1ccc(F)cc1	9	-8	0	8	.	4
O=C(O)c1cc(O)c2c(c1)[C@@H]([C@H]1c3cc(C(=O)O)cc(O)c3C(=O)c3c(O[C@@H]4O[C@H](CO)[C@@H](O)[C@H](O)[C@H]4O)cccc31)c1cccc(OC3O[C@H](CO)[C@@H](O)[C@H](O)[C@H]3O)c1C2=O (some centres not stated)	114*	-8	-100*	97*	.	30
Cc1coc(NC(=O)CSc2nc(-c3ccc(Cl)cc3)cc(C(F)(F)F)c2C#N)n1	40*	-5	-4	45*	-35	6
Cc1nc(N=Nc2ccc(O)cc2)n[nH]1	1	-7	-29*	1	-7	-4
CCc1ccc(NC(=O)c2ccc3ncsc3c2)cc1	.	.	0	.	146*	.
O=C(Nc1ncccc1O)c1cccc(S(=O)(=O)N2CCc3ccccc32)c1	6	7	0	5	-10	3
CC(=O)C(=Nc1ccccc1Cl)NNc1ccc(Cl)cc1	31	0	-8	31*	6	5
COC(=O)c1ccc(CNC(=O)COC(=O)c2cc(Cl)ccc2O)cc1	.	3	.	.	.	-1
